# Results from the supplement of paper PMC8975748.
# Counter-ions that a name gives are not always drawn.
# System: Saccharomyces cerevisiae BY4741 SeMeCo community
# Assay: z-score of subpopulation abundance vs DMSO median, subpopulation auxotrophic for HL; higher = larger share of this subpopulation than in DMSO controls
# Settings: 10 µM; 24 h; SM minimal medium; subpopulation (auxotrophy): HL
# Method: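 Fluorescent four-plasmid SeMeCo (self-establishing metabolically cooperating S. cerevisiae BY4741 community; plasmids pH-mRuby2, pL-mWasabi, pU-eCFP, pM-TagRFP657) was grown 24 h in minimal SM medium with each Selleck FDA-approved drug at 10 µM in 384-well plates. Cells were fixed and imaged by high-content confocal microscopy. For each auxotrophic subpopulation (and the prototroph), a z-score gives the deviation from the DMSO vehicle-control population median.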
row,SMILES,z-score of subpopulation abundance
1,C[C@@H]1C/C=C/C=C/C=C/C=C/[C@H](O[C@@H]2O[C@H](C)[C@@H](O)[C@H](N)[C@@H]2O)C[C@@H]2O[C@](O)(C[C@@H](O)C[C@H]3O[C@@H]3/C=C/C(=O)O1)C[C@H](O)[C@H]2C(=O)O [Natamycin],22.5
2,Cc1ccc(Nc2c(F)cccc2Cl)c(CC(=O)O)c1 [Lumiracoxib],-0.22
3,CN1[C@@H]2CC[C@H]1C[C@@H](OC(=O)c1c[nH]c3ccccc13)C2 [Tropisetron],1.63
4,CN1C(C(=O)Nc2ccccn2)=C(O)c2ccccc2S1(=O)=O [Piroxicam],-0.37
5,O=C1NC(=O)C(c2ccccc2)(c2ccccc2)N1 [Phenytoin],-0.93
6,C#C[C@]1(O)CC[C@H]2[C@@H]3CCc4cc(OC)ccc4[C@H]3CC[C@@]21C [Mestranol],-0.16
7,COCCOC(=O)C1=C(C)NC(C)=C(C(=O)OC/C=C/c2ccccc2)C1c1cccc([N+](=O)[O-])c1 (stereo not given) [Cilnidipine],0.94
8,Cc1onc(-c2c(F)cccc2Cl)c1C(=O)N[C@@H]1C(=O)N2[C@@H]1SC(C)(C)[C@@H]2C(=O)O [Flucloxacillin sodium],-0.43
9,CN(C)CC/C=C1/c2ccccc2Sc2ccc(Cl)cc21 [Chlorprothixene],-0.06
10,NC[C@H]1O[C@H](O[C@H]2[C@H](O[C@@H]3O[C@H](CO)[C@@H](O)[C@H]3O)[C@@H](O)[C@H](N)C[C@@H]2N)[C@H](N)[C@@H](O)[C@@H]1O [Ribostamycin Sulfate],-0.49
11,Cc1ncc([N+](=O)[O-])n1CCOC(=O)c1ccccc1 [Metronidazole Benzoate],-0.69
12,Oc1ccc([C@H]2COc3cc(O)ccc3C2)cc1 [Equol],-0.02
13,C=C1CCN([C@H](C)[C@](O)(Cn2cncn2)c2ccc(F)cc2F)CC1 [Efinaconazole],11.6
14,CC[C@H](C)C(=O)O[C@H]1C[C@@H](C)C=C2C=C[C@H](C)[C@H](CC[C@@H]3C[C@@H](O)CC(=O)O3)[C@H]21 [Lovastatin],0.97
15,CN1[C@@H]2CC[C@H]1C[C@@H](OC(=O)c1c[nH]c3ccccc13)C2 [Tropisetron HCl],-0.91
16,C[C@@H]1CC(=O)NN=C1c1ccc(NN=C(C#N)C#N)cc1 [Levosimendan],-0.63
17,Cc1cc(NS(=O)(=O)c2ccc(N)cc2)nc(C)n1 [sulfaisodimidine],-0.94
18,O=c1ccn(C2CC(O)C(CO)O2)c(=O)[nH]1 (stereo not given) [2-deoxyuridine],1.21
19,CC[N+](CC)(CC)CC [Tetraethylammonium bromide],-0.73
20,COc1ccc(C(Cl)=C(c2ccc(OC)cc2)c2ccc(OC)cc2)cc1 [Chlorotrianisene],0.2

row,SMILES,z-score of subpopulation abundance
1,COc1ccccc1OCC(O)CN1CCN(CC(=O)Nc2c(C)cccc2C)CC1 (stereo not given) [Ranolazine 2HCl],0.26
2,COc1ccc(Cc2cnc(N)nc2N)cc1OC [Diaveridine],-0.33
3,CCC[C@@H]1C[C@@H](C(=O)N[C@@H]([C@H]2O[C@H](SC)[C@H](O)[C@@H](O)[C@H]2O)[C@@H](C)O)N(C)C1 [Lincomycin HCl],-0.34
4,Cc1c(-c2ccc(O)cc2)n(Cc2ccc(OCCN3CCCCCC3)cc2)c2ccc(O)cc12 [Bazedoxifene HCl],1.1
5,COC(=O)C1=C(C)NC(C)=C(C(=O)OCCN(C)Cc2ccccc2)C1c1cccc([N+](=O)[O-])c1 (stereo not given) [Nicardipine HCl],-0.11
6,c1ccc(C2CN3CCSC3=N2)cc1 (stereo not given) [Tetramisole HCl],0.08
7,O=C(O)c1cccnc1Nc1cccc(C(F)(F)F)c1 [Niflumic acid],-0.39
8,CC(C)[N+](C)(CCOC(=O)C1c2ccccc2Oc2ccccc21)C(C)C [Propantheline bromide],-0.65
9,CCn1cc(C(=O)O)c(=O)c2cc(F)c(N3CCNC(C)C3)c(F)c21 (stereo not given) [Lomefloxacin HCl],1.2
10,Cc1nnc(NS(=O)(=O)c2ccc(N)cc2)s1 [Sulfamethizole],-0.84
11,C[C@@H](c1ncncc1F)[C@](O)(Cn1cncn1)c1ccc(F)cc1F [Voriconazole],6.37
12,Cn1cc(C(=O)[C@@H]2CCc3[nH]cnc3C2)c2ccccc21 [Ramosetron Hydrochloride],-0.22
13,OCCOCCN1CCN(C2=Nc3ccccc3Sc3ccccc32)CC1 [Quetiapine Fumarate],-0.06
14,O=C(O)Cc1ccccc1Nc1c(Cl)cccc1Cl [Diclofenac Sodium],-0.56
15,CCCCCCCCc1ccc(CCC(N)(CO)CO)cc1 [Fingolimod],-1.71
16,C[C@]1(Cn2ccnn2)[C@H](C(=O)O)N2C(=O)C[C@H]2S1(=O)=O [Tazobactam],-0.38
17,COc1cc(O)c(C(=O)Nc2nc(C(=O)NCCN(C(C)C)C(C)C)cs2)cc1OC [Acotiamide],1.99
18,CCn1cc(C(=O)O)c(=O)c2cc(F)c(N3CCN(C)CC3)cc21 [Pefloxacin Mesylate Dihydrate],0.3
19,CC(=O)NS(=O)(=O)c1ccc(N)cc1 [Sulfacetamide Sodium],0.22
20,CC(=O)OC1CC2(C)C(CC(O)C3C4(C)CCC(O)C(C)C4CCC32C)C1=C(CCC=C(C)C)C(=O)O (stereo not given) [Fusidine],2.33
